Values without a mark were called inactive. For some assays here: Results with a measured potency or affinity are listed apart. This is one part of the list. Activity calls are given as the source filed them.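 How the source made its calls, unless noted: active means calcium signal ratio cut to more than 3 SD under the fully stimulated control mean yet still positive, in both repeats and the primary screen; inactive means the rest.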

The values that follow come from PubChem BioAssay.

The test system of assay [1] is TRPC4 beta (transient receptor potential cation channel C4), mouse. Kind of assay: activators of mouse TRPC4 channel, confirmation, cell-based, Fluo4 calcium, HEK293 TRPC4beta/mu-opioid, duplicates, 10 µM (AID 2426;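 active means fluorescence ratio normalized to control raised more than 50% in primary screen plus both repeat runs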). As to conditions: Fluo4 calcium fluorescence, at 10 µM; stronger effect = higher value.
Assay [2] deals with transient receptor potential cation channel C4 beta (TRPC4), mouse. Briefly: activators of mouse TRPC4 channel, confirmation, cell-based, second round, Fluo4, HEK293 TRPC4beta/mu-opioid, 1 µM (AID 2461;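 active means primary screen active and over 50% activation in each of two duplicate runs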). Particulars: Fluo4 calcium fluorescence, at 1 µM; stronger effect = higher value.
The subject of assay [3] is TRPC4 (transient receptor potential cation channel C4 beta), mouse. Kind of assay: positive allosteric modulators of mouse TRPC4, confirmation, cell-based, second round, Fluo-4, HEK293 TRPC4beta/mu-opioid, 1 µM (AID 2554;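 active means primary screen hit whose fluorescence ratio, in both repeats, exceeds the weak agonist control mean by 3 SD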). As to conditions: DAMGO EC20, Fluo-4 calcium flux, at 1 µM; stronger effect = higher value. (Calcium assays in cells follow changes in intracellular calcium, usually with a dye or a luminescent sensor.)

The subject of assay [4] is TRPC4 beta (transient receptor potential cation channel C4), mouse. Briefly: positive allosteric modulators of mouse TRPC4, confirmation, cell-based, Fluo-4, HEK293 TRPC4beta/mu-opioid (AID 2555;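 active means primary screen hit whose calcium fluorescence ratio, in both repeats, exceeds the weak agonist control mean by 3 SD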). As to conditions: DAMGO EC20, Fluo-4 calcium flux, at 10 µM; stronger effect = higher value.
Assay [5] deals with Short transient receptor potential channel 4 (Mus musculus) (UniProt Q9QUQ5). Briefly: inhibitors of mouse TRPC4 channel, confirmation, cell-based, Fluo4, HEK293 TRPC4beta/mu-opioid (AID 2636;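 active means calcium signal cut by more than 3 SD below the full-agonist control yet still positive, in both repeats and the earlier primary screen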). As to conditions: DAMGO, Fluo4 calcium flux, at 10 µM; stronger effect = higher value.
Assay [6] shares this target. Kind of assay: inhibitors of mouse TRPC4 channel, confirmation, cell-based, second round, Fluo4, HEK293 TRPC4beta/mu-opioid, 1 µM (AID 2637). As to conditions: Fluo4 calcium flux, DAMGO, at 1 µM; stronger effect = higher value.
Assay [7] has the same target. Briefly: mouse TRPC4 channel activators, dose response, cell-based, HEK293 TRPC4/mu-opioid, Fluo-4 calcium (AID 434937;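 active means primary screen activator hit with a dose response curve and TRPC4 channel activation at any tested dose; inactive means no activation, no dose response, or not a primary hit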).
The target is the same in assay [8]. Kind of assay: TRPC4 positive allosteric modulators, dose response, cell-based, HEK293 TRPC4/mu-opioid, Fluo-4 calcium, EC20 DAMGO (AID 434941;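 active means earlier screen potentiator hit that boosts the TRPC4 ion channel at some dose, with a dose response; inactive means no potentiation, no dose response, or not a prior hit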;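 further: calcium entry triggered by an EC20 dose of DAMGO at the co-expressed mu-opioid receptor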).
The target is the same in assay [9]. Briefly: mouse TRPC4 channel inhibitors, dose response, cell-based, HEK293 TRPC4/mu-opioid, Fluo-4 calcium (AID 434942;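 active means primary screen inhibitor hit that blocks the TRPC4 channel at some tested dose, yielding a dose curve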).
The target of assay [10] is Short transient receptor potential channel 6 (Mus musculus) (UniProt Q61143). Briefly: inhibition of mouse TRPC6 channel, confirmation, selectivity assay for TRPC4 inhibitor project, cell-based, HEK293, membrane potential dye, duplicate (AID 434948;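 active means active in primary screen and both duplicates, each dropping signal beyond three positive-control SD with fluorescence still positive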). Particulars: HEK293 TRPC6, membrane potential dye fluorescence, at 10 µM, stimulated with maximal-effect acetylcholine; stronger effect = higher value.

For assay [11] the target is unchanged. Briefly: activation of mouse TRPC6 channel, confirmation, selectivity assay for TRPC4 activator project, cell-based, HEK293, membrane potential dye, duplicate (AID 434950;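 active means membrane potential signal rise above negative control mean plus 3 SD in both duplicates, also active in the earlier TRPC4 screen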). Particulars: HEK293 TRPC6, membrane potential fluorescence, at 10 µM; stronger effect = higher value.
For assay [12] the target is unchanged. Kind of assay: TRPC6 potentiation by TRPC4 potentiator hits, confirmation, selectivity assay for TRPC4 potentiator project, HEK293 cells, membrane potential dye, duplicate (AID 434952;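 active means compound raising the membrane signal above positive-control mean plus 3 SD in both repeats, and a primary screen hit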). Particulars: HEK293 TRPC6, membrane potential dye fluorescence, at 10 µM, maximal acetylcholine added after compound; stronger effect = higher value.
For assay [13], the target named is Short transient receptor potential channel 4 (Mus musculus) (UniProt Q9QUQ5). Briefly: calcium flux activators in TRPC4/5HT1a cells, counter-screen for TRPC4 activator project, cell-based, second counter screen, HEK293 TRPC4/5HT1a, Fluo-4 (AID 434977;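 active means calcium signal rise above buffer-control mean plus 5 SD in both duplicates, and also a hit in the primary screen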). Particulars: Fluo-4 calcium flux, at 10 µM; stronger effect = higher value.
Assay [14] can be described thus: calcium flux inhibitors in TRPC4/5HT1a cells, confirmation, counter-screen for TRPC4 inhibitor project, cell-based, second counter screen, HEK293 TRPC4/5HT1a, Fluo-4 (AID 434978;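 active means primary screen active whose calcium signal fell more than 3 SD beyond the full-serotonin control mean in both duplicate plates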;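 further: serotonin given first at submaximal then at maximal dose after compound preincubation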). As to conditions: Fluo-4 calcium flux, at 10 µM, serotonin added to trigger calcium flux; stronger effect = higher value.
For assay [15], the system named is TRPC4 (mouse), co-expressed with 5HT1a in HEK293. Kind of assay: calcium flux potentiators in TRPC4/5HT1a cells, confirmation, counter-screen for TRPC4 potentiator project, cell-based, second counter screen, HEK293 TRPC4/5HT1a, Fluo-4 (AID 434979;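 active means signal rise over 3 SD above mean of control wells given weak agonist, in both repeats and first screen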). Particulars: Fluo-4 calcium flux, at 10 µM, serotonin added at its EC20 dose; stronger effect = higher value.
Assay [16] in a line: calcium flux activation in mu-opioid HEK293 cells, confirmation, counter-screen for TRPC4 activator project, cell-based, HEK293 mu-opioid receptor line (AID 449723;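 active means hit in primary screen, with calcium signal over 5 SD above buffer well mean in both duplicates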;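 further: counter screen cells carry the mu-opioid receptor alone and lack TRPC4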). As to conditions: Fluo-4 calcium fluorescence, at 10 µM; stronger effect = higher value.
Assay [17] is described as follows: calcium flux enhancement in mu-opioid HEK293 cells, confirmation, counter-screen for TRPC4 allosteric potentiator project, cell-based, HEK293 mu-opioid receptor line (AID 449724;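 active means calcium signal rise more than 3 SD above the low-dose agonist control mean, in both duplicate plates and the primary screen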;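 further: HEK293 cells carrying mu-opioid receptor only with no TRPC4 channel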). As to conditions: Fluo-4 calcium flux, at 10 µM, compound added before EC20 DAMGO stimulus; stronger effect = higher value.
A short description of assay [18]: nonspecific thallium flux increase in parental CHO-K1, confirmation, counter-screen for KCNQ2 potentiator project, cell-based, FluxOR thallium flux, duplicate (AID 2282;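 active means signal rise of at least 3 SD above the untreated control mean, in both duplicate wells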;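 further: counter screen of KCNQ2 potentiator hits so any rise reflects channel-independent effects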). Particulars: parental CHO-K1 cells, FluxOR thallium flux fluorescence; at 10 µM; stronger effect = higher value; zero = vehicle mean+3SD, 100% = vehicle-minus-blank window.
The target in assay [19] is Potassium voltage-gated channel subfamily KQT member 1 (Homo sapiens) (UniProt P51787). Briefly: human KCNQ1 channel potentiation off-target, confirmation, selectivity assay for KCNQ2 potentiator project, cell-based, CHO, FluxOR thallium flux (AID 2283;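 active means fluorescence ratio rise of at least 3 SD of vehicle wells above their mean, in both replicate wells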;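 further: 0% = vehicle mean plus 3 SD and 100% = vehicle minus unstimulated blank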). As to conditions: CHO KCNQ1 stable, FluxOR thallium flux fluorescence; at 10 µM; stronger effect = higher value; beyond 3SD, as % of vehicle-control signal.

Assay [20] deals with Potassium voltage-gated channel subfamily KQT member 2 (Rattus norvegicus) (UniProt O88943). Kind of assay: rat KCNQ2 channel potentiators, confirmation, cell-based, CHO, FluxOR thallium flux, duplicate (AID 2287;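 active means fluorescence ratio rising 3 SD or more over the vehicle control mean in both replicates, plus primary screen hit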;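 further: peak minus minimum thallium fluorescence divided by baseline after K/Tl stimulus; 0% = vehicle mean plus 3 SD and 100% = vehicle minus unstimulated blank difference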). Particulars: CHO-KCNQ2 cells, FluxOR thallium flux fluorescence; at 10 µM; stronger effect = higher value.
Assay [21] shares this target. Kind of assay: potentiators of retigabine-insensitive KCNQ2 W236L, mechanism study for KCNQ2 potentiator project, cell-based, rat KCNQ2 W236L, CHO, automated patch clamp (AID 2558;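 active means current increase at least 3 SD of the untreated controls above them in both duplicate recordings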). As to conditions: at 25 µM; outcome: automated patch clamp current. On the technique in general: The patch-clamp technique gives a direct electrical read-out from membranes.

Chain of Short transient receptor potential channel 4 (Mus musculus) (Q9QUQ5 whole entry, looked up): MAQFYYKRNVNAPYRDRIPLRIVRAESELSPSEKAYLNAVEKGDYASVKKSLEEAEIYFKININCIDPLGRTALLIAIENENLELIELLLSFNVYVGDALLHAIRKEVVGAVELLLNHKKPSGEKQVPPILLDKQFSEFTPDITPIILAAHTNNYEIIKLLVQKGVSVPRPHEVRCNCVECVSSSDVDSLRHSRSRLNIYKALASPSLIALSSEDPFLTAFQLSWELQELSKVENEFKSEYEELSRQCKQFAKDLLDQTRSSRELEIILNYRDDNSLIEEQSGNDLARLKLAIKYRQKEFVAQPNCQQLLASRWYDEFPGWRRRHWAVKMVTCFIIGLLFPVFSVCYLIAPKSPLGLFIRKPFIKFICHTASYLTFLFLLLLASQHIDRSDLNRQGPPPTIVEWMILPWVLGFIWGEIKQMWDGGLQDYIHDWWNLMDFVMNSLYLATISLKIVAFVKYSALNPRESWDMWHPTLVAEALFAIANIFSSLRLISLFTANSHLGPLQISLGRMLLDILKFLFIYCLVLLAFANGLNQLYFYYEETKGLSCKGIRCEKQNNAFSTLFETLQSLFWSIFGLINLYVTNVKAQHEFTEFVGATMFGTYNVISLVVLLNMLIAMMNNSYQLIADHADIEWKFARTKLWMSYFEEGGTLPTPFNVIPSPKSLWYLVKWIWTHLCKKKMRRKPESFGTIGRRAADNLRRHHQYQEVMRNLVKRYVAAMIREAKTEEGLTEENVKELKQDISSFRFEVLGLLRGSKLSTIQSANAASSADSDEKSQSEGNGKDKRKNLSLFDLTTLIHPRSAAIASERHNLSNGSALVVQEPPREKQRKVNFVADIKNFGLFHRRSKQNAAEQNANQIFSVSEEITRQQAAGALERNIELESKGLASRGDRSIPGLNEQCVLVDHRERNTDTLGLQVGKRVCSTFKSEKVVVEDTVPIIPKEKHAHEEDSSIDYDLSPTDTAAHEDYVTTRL
Chain of Short transient receptor potential channel 6 (Mus musculus) (Q61143 whole entry, looked up): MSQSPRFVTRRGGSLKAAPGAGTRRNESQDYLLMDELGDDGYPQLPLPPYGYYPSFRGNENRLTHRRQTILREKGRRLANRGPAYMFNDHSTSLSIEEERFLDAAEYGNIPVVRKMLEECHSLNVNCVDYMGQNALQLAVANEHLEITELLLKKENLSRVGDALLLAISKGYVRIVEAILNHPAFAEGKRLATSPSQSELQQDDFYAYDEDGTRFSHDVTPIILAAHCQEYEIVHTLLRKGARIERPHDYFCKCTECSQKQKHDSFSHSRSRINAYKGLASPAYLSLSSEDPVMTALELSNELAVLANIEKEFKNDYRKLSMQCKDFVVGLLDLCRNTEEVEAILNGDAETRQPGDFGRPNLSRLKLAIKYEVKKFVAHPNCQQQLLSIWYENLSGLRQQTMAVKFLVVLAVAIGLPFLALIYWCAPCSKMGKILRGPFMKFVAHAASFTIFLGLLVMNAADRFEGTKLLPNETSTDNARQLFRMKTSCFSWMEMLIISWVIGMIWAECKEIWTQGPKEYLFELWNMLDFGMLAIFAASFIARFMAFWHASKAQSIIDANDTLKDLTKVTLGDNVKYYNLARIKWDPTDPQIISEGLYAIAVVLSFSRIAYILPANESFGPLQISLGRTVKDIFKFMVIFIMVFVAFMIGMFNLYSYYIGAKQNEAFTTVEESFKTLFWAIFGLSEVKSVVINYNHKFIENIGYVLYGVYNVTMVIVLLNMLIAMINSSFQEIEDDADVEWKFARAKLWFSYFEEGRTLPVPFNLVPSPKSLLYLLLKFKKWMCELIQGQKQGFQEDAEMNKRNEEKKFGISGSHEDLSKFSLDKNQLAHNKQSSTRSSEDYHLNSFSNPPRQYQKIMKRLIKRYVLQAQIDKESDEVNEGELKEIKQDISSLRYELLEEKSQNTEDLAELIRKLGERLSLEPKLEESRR
Chain of Potassium voltage-gated channel subfamily KQT member 1 (Homo sapiens) (P51787 whole entry, looked up): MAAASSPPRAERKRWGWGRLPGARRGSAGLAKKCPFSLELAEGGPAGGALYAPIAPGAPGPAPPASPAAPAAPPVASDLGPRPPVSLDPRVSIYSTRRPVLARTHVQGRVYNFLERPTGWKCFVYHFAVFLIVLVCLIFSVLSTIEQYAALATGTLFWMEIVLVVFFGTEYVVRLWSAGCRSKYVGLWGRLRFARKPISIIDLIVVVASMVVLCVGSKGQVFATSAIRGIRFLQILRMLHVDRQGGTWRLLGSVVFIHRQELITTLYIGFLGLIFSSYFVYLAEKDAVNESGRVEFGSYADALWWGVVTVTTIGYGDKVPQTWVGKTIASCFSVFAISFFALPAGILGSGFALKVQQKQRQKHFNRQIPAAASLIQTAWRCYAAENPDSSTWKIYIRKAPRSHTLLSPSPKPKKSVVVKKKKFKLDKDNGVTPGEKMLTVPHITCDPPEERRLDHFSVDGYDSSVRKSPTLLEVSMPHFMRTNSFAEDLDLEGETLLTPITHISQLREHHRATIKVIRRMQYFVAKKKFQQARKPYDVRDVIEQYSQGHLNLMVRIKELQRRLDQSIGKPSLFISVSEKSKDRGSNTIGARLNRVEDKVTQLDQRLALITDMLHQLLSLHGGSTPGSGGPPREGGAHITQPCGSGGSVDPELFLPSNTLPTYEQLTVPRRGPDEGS

With `COc1ccc(CCN2CCCC(CN(C)C(=O)c3ccoc3)C2)cc1` (centres undefined), the outcome in assay [1], in [2], in assay [3], in assay [4], in assay [5] and in [6] was inactive. Also, the result in [7], in [8], in assay [9], in assay [10], in assay [11] and in assay [12] was inactive. For the same compound, the result in [13], in [14], in assay [16] and in assay [17] was inactive. Besides, the potentiation in [15] is 14.1% (active).
On to `CC(=O)Cn1ncc(N2CCOCC2)cc1=O`, for which the outcome in assay [1], in assay [2], in assay [3], in [4], in [5] and in assay [6] was inactive. The result in assay [7], in assay [8], in [9], in [10], in assay [11] and in assay [12] was inactive. In addition, the outcome in [13], in assay [14], in [15], in assay [16] and in assay [17] was inactive.
On to `CC1CCCCC1NC(=O)c1cc2ccccc2o1` (centres undefined), for which the outcome in [1], in assay [2], in assay [3], in [5], in [6] and in [7] was inactive. Further, the result in assay [8], in assay [9], in [10], in assay [11], in assay [12] and in assay [13] was inactive. For the same compound, the outcome in assay [14], in [16] and in assay [17] was inactive. Besides, the potentiation was 46% (active) in [4] and 42.2% (active) in assay [15].
By inhibition is commonly meant the relative decrease from the control value, in per cent. For `COc1cccc(N(C(=O)c2snc(C(N)=O)c2N)C(C(=O)NCC2CCCO2)c2ccc3ncccc3c2)c1` (centres undefined), the result in assay [1], in assay [2], in assay [3], in assay [4], in [6] and in [7] was inactive. In addition, the outcome in [8], in assay [9], in assay [10], in assay [11], in assay [12] and in assay [13] was inactive. The outcome in assay [14], in assay [15], in assay [16] and in assay [17] was inactive. Also, the inhibition in [5] is 76% (active).
`Cc1ccc(SC(CC(=O)c2ccc(C(C)(C)C)cc2)C(=O)O)cc1` (centres undefined): the result in [1], in assay [2], in [3], in [4], in assay [5] and in assay [6] was inactive. Besides, the result in [7], in assay [8], in assay [9], in [10], in assay [11] and in assay [12] was inactive. Also, the outcome in [13], in assay [14], in [15], in assay [16] and in assay [17] was inactive.
As to `Cc1cc(C(=O)OCC(=O)Nc2ccc(F)c(F)c2)c(C)o1`, the activity increase over 3SD of controls in [18] was -17.5%. Moreover, the activation over 3SD threshold in assay [19] was -23.1%. Further, in [20], the potentiation, less the hit threshold was 17.6% (active). The result in [21] was inactive.
